The full data set covers some 7,900 targets. This sample favours those with a hit. About 0.6% of all pairs of compound and target were hits.
biological target: ZW10 (UniProt O43264); assay: log2 fold change, soluble protein after heating vs DMSO (PISA); higher = thermal stabilisation; K562 cells, 10 uM, 30 min; active = over 0.2 and 3.5 SD of the protein, either way, in both replicates (recomputed)
Summary of the method: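 K562 cells (2×10^6 cells/mL) were treated with 10 μM compound for 30 min, and aliquots were heated for 3 min over 48°C-58°C. Pooled aliquots were extracted in PBS with 0.5% NP-40 at 4°C, and the supernatant after 21,000xg for 90 min was measured by TMTpro 16plex LC-MS/MS with channel sums equalised. Reported thermal stability, relative to control samples and from duplicates, is a log2 fold change.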

ZW10, sequence (O43264 whole entry, looked up): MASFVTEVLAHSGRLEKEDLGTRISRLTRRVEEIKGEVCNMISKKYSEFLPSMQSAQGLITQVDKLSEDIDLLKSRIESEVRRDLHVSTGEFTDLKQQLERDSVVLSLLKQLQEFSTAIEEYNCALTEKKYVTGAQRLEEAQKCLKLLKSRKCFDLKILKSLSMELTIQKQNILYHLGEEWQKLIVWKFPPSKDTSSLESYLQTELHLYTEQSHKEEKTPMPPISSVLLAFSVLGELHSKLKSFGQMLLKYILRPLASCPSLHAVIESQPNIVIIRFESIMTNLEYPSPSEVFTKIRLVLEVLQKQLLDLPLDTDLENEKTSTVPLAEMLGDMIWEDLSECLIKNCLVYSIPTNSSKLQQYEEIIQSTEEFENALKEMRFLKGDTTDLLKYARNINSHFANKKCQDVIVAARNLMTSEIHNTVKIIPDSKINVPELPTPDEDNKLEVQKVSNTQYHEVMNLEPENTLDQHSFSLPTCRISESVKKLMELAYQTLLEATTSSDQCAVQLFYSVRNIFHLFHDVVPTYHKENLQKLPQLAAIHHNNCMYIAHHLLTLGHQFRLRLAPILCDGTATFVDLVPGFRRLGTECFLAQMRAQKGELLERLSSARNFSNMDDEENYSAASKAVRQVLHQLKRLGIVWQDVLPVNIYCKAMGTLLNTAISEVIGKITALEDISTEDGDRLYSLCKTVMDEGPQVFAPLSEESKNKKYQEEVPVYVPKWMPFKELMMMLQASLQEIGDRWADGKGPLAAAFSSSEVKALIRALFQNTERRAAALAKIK

log2 fold change, inactive:
O=C(Nc1cccc(Nc2ncc(Br)c(NCCc3cnc[nH]3)n2)c1)N1CCCC1 -0.018, CN1CC[C@H](c2c(O)cc(O)c3c(=O)cc(-c4ccccc4Cl)oc23)[C@H](O)C1 [alvocidib] -0.02, CC(C)N(C[C@H]1O[C@@H](n2cnc3c(N)ncnc32)[C@H](O)[C@@H]1O)[C@H]1C[C@@H](CCc2nc3cc(C(C)(C)C)ccc3[nH]2)C1 [pinometostat] 0.152, COc1ccc(Cn2ccc3ccc(C(=O)NO)cc32)cc1 -0.004, Cc1cn(-c2cc(NC(=O)c3ccc(C)c(Nc4nccc(-c5cccnc5)n4)c3)cc(C(F)(F)F)c2)cn1 [nilotinib] -0.088, C#Cc1cccc(Nc2ncnc3cc(OCCOC)c(OCCOC)cc23)c1 [erlotinib] 0.016, CCn1cc(-c2ccnc3[nH]c(-c4cccc(CN(C)C)c4)cc23)c(-c2ccc(NC(=O)N(C)C)cc2)n1 0.022, O=C1NC(=NCc2cccs2)S/C1=C\c1ccc2ncccc2c1 -0.021, CC[C@@H]1C(=O)N(C)c2cnc(Nc3ccc(C(=O)NC4CCN(C)CC4)cc3OC)nc2N1C1CCCC1 -0.197, CN1CCN(c2nc(C3=C(c4c[nH]c5ccccc45)C(=O)NC3=O)c3ccccc3n2)CC1 [sotrastaurin] -0.089, Cc1ccc(NC(=O)c2cccc(C(C)(C)C#N)c2)cc1Nc1ccc2ncn(C)c(=O)c2c1 0.015

Reference: the supplement of paper PMC10849652
